# The supplement of paper PMC8728848
# Only a selection was taken, and the strongest signals are over-represented in it overall.
# Tests used:
# Test in all cases: glycan array binding signal (z-score within array); higher = stronger binding
# Details in all cases: glycan notation: IUPAC condensed, linker removed
# [1] = molecular target: Fuc(a1-2)Gal(b1-3)GalNAc(a1-3)[Fuc(a1-2)]Gal(b1-4)Glc
# Method in brief: (§1)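 The binding signal is a Z-score computed within each array. Data were drawn from 3228 arrays in the Consortium for Functional Glycomics database, restricted to those with a known protein sequence. Scores were averaged over arrays of the same protein sequence at different concentrations or buffers, and over linkers, and negative values can be taken as non-binding.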
# [2] = molecular target: Fuc(a1-2)Gal(b1-4)GlcNAc(b1-3)[Fuc(a1-3)[Gal(b1-4)]GlcNAc(b1-6)]Gal(b1-4)Glc
# Method in brief: as §1
# [3] = molecular target: Fuc(a1-2)Gal(b1-4)[Fuc(a1-3)]GlcNAc(b1-3)[Neu5Ac(a2-6)Gal(b1-4)GlcNAc(b1-6)]Gal(b1-4)Glc
# Method in brief: as §1
# [4] = molecular target: Fuc(a1-2)[Gal(a1-3)]Gal(b1-3)GlcNAc
# Method in brief: as §1
# [5] = molecular target: Fuc(a1-2)[Gal(a1-3)]Gal(b1-4)GlcNAc(b1-6)GalNAc
# Method in brief: as §1
# [6] = molecular target: Fuc(a1-2)[GalNAc(a1-3)]Gal(b1-3)GalNAc(b1-3)Gal(a1-4)Gal(b1-4)Glc
# Method in brief: as §1
# [7] = molecular target: Gal(a1-3)Gal(b1-4)GlcNAc(b1-2)Man
# Method in brief: as §1
# [8] = molecular target: Gal(b1-3)GlcNAc(b1-3)Gal(b1-4)GlcNAc
# Method in brief: as §1
# [9] = molecular target: Gal(b1-4)GlcNAc(b1-3)Gal(b1-3)GalNAc
# Method in brief: as §1
# [10] = molecular target: Gal(b1-4)GlcNAc(b1-3)Gal(b1-4)GlcNAc(b1-3)Gal(b1-4)GlcNAc(b1-2)Man(a1-3)[Gal(b1-4)GlcNAc(b1-3)Gal(b1-4)GlcNAc(b1-3)Gal(b1-4)GlcNAc(b1-2)Man(a1-6)]Man(b1-4)GlcNAc(b1-4)[Fuc(a1-6)]GlcNAc
# Method in brief: as §1
# [11] = molecular target: Gal(b1-4)GlcNAc(b1-3)Gal(b1-4)GlcNAc(b1-3)Gal(b1-4)GlcNAc(b1-2)[Gal(b1-4)GlcNAc(b1-3)Gal(b1-4)GlcNAc(b1-3)Gal(b1-4)GlcNAc(b1-6)]Man(a1-6)[Gal(b1-4)GlcNAc(b1-3)Gal(b1-4)GlcNAc(b1-3)Gal(b1-4)GlcNAc(b1-2)Man(a1-3)]Man(b1-4)GlcNAc(b1-4)[Fuc(a1-6)]GlcNAc
# Method in brief: as §1
# [12] = molecular target: Gal(b1-4)GlcNAc(b1-3)Gal(b1-4)GlcNAc(b1-3)Gal(b1-4)GlcNAc(b1-3)Gal(b1-4)GlcNAc(b1-2)Man(a1-3)[Gal(b1-4)GlcNAc(b1-3)Gal(b1-4)GlcNAc(b1-3)Gal(b1-4)GlcNAc(b1-3)Gal(b1-4)GlcNAc(b1-2)Man(a1-6)]Man(b1-4)GlcNAc(b1-4)GlcNAc
# Method in brief: as §1
# [13] = molecular target: Gal(b1-4)GlcNAc(b1-3)Gal(b1-4)GlcNAc(b1-3)Gal(b1-4)GlcNAc(b1-3)Gal(b1-4)GlcNAc(b1-2)Man(a1-3)[Gal(b1-4)GlcNAc(b1-3)Gal(b1-4)GlcNAc(b1-3)Gal(b1-4)GlcNAc(b1-3)Gal(b1-4)GlcNAc(b1-2)Man(a1-6)]Man(b1-4)GlcNAc(b1-4)[Fuc(a1-6)]GlcNAc
# Method in brief: as §1
# [14] = molecular target: Gal(b1-4)GlcNAc(b1-3)Gal(b1-4)GlcNAc(b1-3)Gal(b1-4)GlcNAc(b1-3)Gal(b1-4)GlcNAc(b1-2)[Gal(b1-4)GlcNAc(b1-3)Gal(b1-4)GlcNAc(b1-3)Gal(b1-4)GlcNAc(b1-3)Gal(b1-4)GlcNAc(b1-6)]Man(a1-6)[Gal(b1-4)GlcNAc(b1-3)Gal(b1-4)GlcNAc(b1-3)Gal(b1-4)GlcNAc(b1-3)Gal(b1-4)GlcNAc(b1-2)Man(a1-3)]Man(b1-4)GlcNAc(b1-4)[Fuc(a1-6)]GlcNAc
# Method in brief: as §1
# [15] = molecular target: Gal(b1-4)GlcNAc(b1-3)Gal(b1-4)GlcNAc(b1-3)Gal(b1-4)GlcNAc(b1-3)Gal(b1-4)GlcNAc(b1-3)Gal(b1-4)GlcNAc(b1-2)Man(a1-3)[Gal(b1-4)GlcNAc(b1-3)Gal(b1-4)GlcNAc(b1-3)Gal(b1-4)GlcNAc(b1-3)Gal(b1-4)GlcNAc(b1-3)Gal(b1-4)GlcNAc(b1-2)Man(a1-6)]Man(b1-4)GlcNAc(b1-4)GlcNAc
# Method in brief: as §1
# [16] = molecular target: Gal(b1-4)GlcNAc(b1-3)Gal(b1-4)GlcNAc(b1-3)Gal(b1-4)GlcNAc(b1-3)Gal(b1-4)GlcNAc(b1-3)Gal(b1-4)GlcNAc(b1-2)Man(a1-3)[Gal(b1-4)GlcNAc(b1-3)Gal(b1-4)GlcNAc(b1-3)Gal(b1-4)GlcNAc(b1-3)Gal(b1-4)GlcNAc(b1-3)Gal(b1-4)GlcNAc(b1-2)Man(a1-6)]Man(b1-4)GlcNAc(b1-4)[Fuc(a1-6)]GlcNAc
# Method in brief: as §1
# [17] = molecular target: Gal(b1-4)GlcNAc(b1-3)Gal(b1-4)GlcNAc(b1-3)Gal(b1-4)GlcNAc(b1-3)Gal(b1-4)GlcNAc(b1-3)Gal(b1-4)GlcNAc(b1-2)[Gal(b1-4)GlcNAc(b1-3)Gal(b1-4)GlcNAc(b1-3)Gal(b1-4)GlcNAc(b1-3)Gal(b1-4)GlcNAc(b1-3)Gal(b1-4)GlcNAc(b1-6)]Man(a1-6)[Gal(b1-4)GlcNAc(b1-3)Gal(b1-4)GlcNAc(b1-3)Gal(b1-4)GlcNAc(b1-3)Gal(b1-4)GlcNAc(b1-3)Gal(b1-4)GlcNAc(b1-2)Man(a1-3)]Man(b1-4)GlcNAc(b1-4)[Fuc(a1-6)]GlcNAc
# Method in brief: as §1
# [18] = molecular target: Gal(b1-4)GlcNAc(b1-3)Gal(b1-4)GlcNAc(b1-3)Gal(b1-4)GlcNAc(b1-3)Gal(b1-4)GlcNAc(b1-3)Gal(b1-4)GlcNAc(b1-3)Gal(b1-4)GlcNAc(b1-2)Man(a1-3)[Gal(b1-4)GlcNAc(b1-3)Gal(b1-4)GlcNAc(b1-3)Gal(b1-4)GlcNAc(b1-3)Gal(b1-4)GlcNAc(b1-3)Gal(b1-4)GlcNAc(b1-3)Gal(b1-4)GlcNAc(b1-2)Man(a1-6)]Man(b1-4)GlcNAc(b1-4)GlcNAc
# Method in brief: as §1
# [19] = molecular target: Gal(b1-4)GlcNAc(b1-3)Gal(b1-4)GlcNAc(b1-3)[Gal(b1-4)GlcNAc(b1-3)Gal(b1-4)GlcNAc(b1-6)]GalNAc
# Method in brief: as §1
# [20] = molecular target: Gal3S(b1-4)Glc
# Method in brief: as §1
# [21] = molecular target: GalNAc(b1-3)Gal
# Method in brief: as §1
# [22] = molecular target: GalNAc(b1-4)GlcNAc6S
# Method in brief: as §1
# [23] = molecular target: Glc(a1-6)Glc(a1-6)Glc(a1-6)Glc
# Method in brief: as §1
# [24] = molecular target: GlcNAc(b1-2)Man(a1-3)[GlcNAc(b1-2)Man(a1-6)]Man(b1-4)GlcNAc(b1-4)GlcNAc
# Method in brief: as §1
# [25] = molecular target: GlcNAc(b1-3)Gal
# Method in brief: as §1
# [26] = molecular target: GlcNAc(b1-3)Gal(b1-4)GlcNAc(b1-3)Gal(b1-4)GlcNAc(b1-2)Man(a1-3)[GlcNAc(b1-3)Gal(b1-4)GlcNAc(b1-3)Gal(b1-4)GlcNAc(b1-2)Man(a1-6)]Man(b1-4)GlcNAc(b1-4)GlcNAc
# Method in brief: as §1
# [27] = molecular target: GlcNAc(b1-3)Gal(b1-4)GlcNAc(b1-3)Gal(b1-4)GlcNAc(b1-3)Gal(b1-4)GlcNAc(b1-3)Gal(b1-4)GlcNAc(b1-2)Man(a1-3)[GlcNAc(b1-3)Gal(b1-4)GlcNAc(b1-3)Gal(b1-4)GlcNAc(b1-3)Gal(b1-4)GlcNAc(b1-3)Gal(b1-4)GlcNAc(b1-2)Man(a1-6)]Man(b1-4)GlcNAc(b1-4)GlcNAc
# Method in brief: as §1
# [28] = molecular target: GlcNAc(b1-3)Gal(b1-4)GlcNAc(b1-3)Gal(b1-4)GlcNAc(b1-3)Gal(b1-4)GlcNAc(b1-3)Gal(b1-4)GlcNAc(b1-2)[GlcNAc(b1-3)Gal(b1-4)GlcNAc(b1-3)Gal(b1-4)GlcNAc(b1-3)Gal(b1-4)GlcNAc(b1-3)Gal(b1-4)GlcNAc(b1-6)]Man(a1-6)[GlcNAc(b1-3)Gal(b1-4)GlcNAc(b1-3)Gal(b1-4)GlcNAc(b1-3)Gal(b1-4)GlcNAc(b1-3)Gal(b1-4)GlcNAc(b1-2)Man(a1-3)]Man(b1-4)GlcNAc(b1-4)[Fuc(a1-6)]GlcNAc
# Method in brief: as §1
# [29] = molecular target: Kdn(a2-3)Gal(b1-3)GalNAc
# Method in brief: as §1
# [30] = molecular target: Man(a1-3)[Man(a1-6)]Man
# Method in brief: as §1
# [31] = molecular target: Neu5Ac(a2-3)Gal(b1-3)[Neu5Ac(a2-6)]GalNAc
# Method in brief: as §1
# [32] = molecular target: Neu5Ac(a2-3)Gal(b1-4)[Fuc(a1-3)]GlcNAc(b1-6)[Neu5Ac(a2-3)Gal(b1-3)]GalNAc
# Method in brief: as §1
# [33] = molecular target: Neu5Ac(a2-3)GalNAc(b1-4)GlcNAc
# Method in brief: as §1
# [34] = molecular target: Neu5Ac(a2-6)Gal(b1-4)GlcNAc(b1-2)Man(a1-3)[Neu5Ac(a2-6)Gal(b1-4)GlcNAc(b1-2)Man(a1-6)]Man(b1-4)GlcNAc(b1-4)[Fuc(a1-6)]GlcNAc
# Method in brief: as §1
# [35] = molecular target: Neu5Ac(a2-6)Gal(b1-4)GlcNAc(b1-3)Gal(b1-4)GlcNAc
# Method in brief: as §1
# [36] = molecular target: Neu5Ac(a2-6)Gal(b1-4)GlcNAc(b1-6)GalNAc
# Method in brief: as §1
# [37] = molecular target: Neu5Ac(a2-6)Gal(b1-4)GlcNAc(b1-6)[Gal(b1-3)]GalNAc
# Method in brief: as §1
# [38] = molecular target: Neu5Gc(a2-3)Gal(b1-4)Glc
# Method in brief: as §1
# [39] = molecular target: Neu5Gc(a2-6)Gal(b1-4)GlcNAc
# Method in brief: as §1
# [40] = molecular target: Neu5Gc(a2-8)Neu5Gc(a2-3)Gal(b1-4)GlcNAc(b1-3)Gal(b1-4)GlcNAc
# Method in brief: as §1
binder,measurement,setting,value
"LSL-150 (Laetiporus sulphureus), Q7Z8V1 (protein) MTDIYIPPEGLYFRLLGFASRQVIFARNSPSPDVGLSPVNDQATDQYFSLIYGTGEHAGLYAIKSKATGKVLFSRRPAEPYVGQIDGDGRYPDNWFKIEPGKTYLSKYFRLVQPSTGTALVSRTHLQPYFWNHPQTEVFDDQYFTFLFEDHHHHHH",glycan array binding signal (z-score),[1],-0.208
same,glycan array binding signal (z-score),[2],-0.2
same,glycan array binding signal (z-score),[3],-0.204
same,glycan array binding signal (z-score),[4],-0.206
same,glycan array binding signal (z-score),[5],-0.207
same,glycan array binding signal (z-score),[6],-0.209
same,glycan array binding signal (z-score),[7],-0.208
same,glycan array binding signal (z-score),[8],-0.124
same,glycan array binding signal (z-score),[9],-0.205
same,glycan array binding signal (z-score),[10],5.23
same,glycan array binding signal (z-score),[11],5.29
same,glycan array binding signal (z-score),[12],5.88
same,glycan array binding signal (z-score),[13],6.24
same,glycan array binding signal (z-score),[14],6.23
same,glycan array binding signal (z-score),[15],5.44
same,glycan array binding signal (z-score),[16],6.16
same,glycan array binding signal (z-score),[17],6.2
same,glycan array binding signal (z-score),[18],5.13
same,glycan array binding signal (z-score),[19],0.034
same,glycan array binding signal (z-score),[20],-0.196
same,glycan array binding signal (z-score),[21],-0.207
same,glycan array binding signal (z-score),[22],-0.203
same,glycan array binding signal (z-score),[23],-0.207
same,glycan array binding signal (z-score),[24],-0.205
same,glycan array binding signal (z-score),[25],-0.195
same,glycan array binding signal (z-score),[26],0.937
same,glycan array binding signal (z-score),[27],5.26
same,glycan array binding signal (z-score),[28],7.09
same,glycan array binding signal (z-score),[29],-0.201
same,glycan array binding signal (z-score),[30],-0.2
same,glycan array binding signal (z-score),[31],-0.208
same,glycan array binding signal (z-score),[32],-0.203
same,glycan array binding signal (z-score),[33],-0.213
same,glycan array binding signal (z-score),[34],-0.208
same,glycan array binding signal (z-score),[35],-0.079
same,glycan array binding signal (z-score),[36],-0.203
same,glycan array binding signal (z-score),[37],-0.194
same,glycan array binding signal (z-score),[38],-0.205
same,glycan array binding signal (z-score),[39],-0.206
same,glycan array binding signal (z-score),[40],-0.196
